Assay outcomes deposited in PubChem by National Center for Advancing Translational Sciences (NCATS).
Shown are actives, neighbours in structure and some others; about 10% of the full set was active somewhere.
ALOX12 inhib = 12-hLO (ALOX12) enzyme inhibition; purified 12-hLO, xylenol orange hydroperoxide absorbance; 150,000 compounds, 0.12% hits; P18054; Potency, µM (series often up to 57.1 µM), usual class: inhibitors; AID 1452; also: nearly all actives have a fitted effect of over 55% in size
Target sequence (P18054 whole entry, looked up): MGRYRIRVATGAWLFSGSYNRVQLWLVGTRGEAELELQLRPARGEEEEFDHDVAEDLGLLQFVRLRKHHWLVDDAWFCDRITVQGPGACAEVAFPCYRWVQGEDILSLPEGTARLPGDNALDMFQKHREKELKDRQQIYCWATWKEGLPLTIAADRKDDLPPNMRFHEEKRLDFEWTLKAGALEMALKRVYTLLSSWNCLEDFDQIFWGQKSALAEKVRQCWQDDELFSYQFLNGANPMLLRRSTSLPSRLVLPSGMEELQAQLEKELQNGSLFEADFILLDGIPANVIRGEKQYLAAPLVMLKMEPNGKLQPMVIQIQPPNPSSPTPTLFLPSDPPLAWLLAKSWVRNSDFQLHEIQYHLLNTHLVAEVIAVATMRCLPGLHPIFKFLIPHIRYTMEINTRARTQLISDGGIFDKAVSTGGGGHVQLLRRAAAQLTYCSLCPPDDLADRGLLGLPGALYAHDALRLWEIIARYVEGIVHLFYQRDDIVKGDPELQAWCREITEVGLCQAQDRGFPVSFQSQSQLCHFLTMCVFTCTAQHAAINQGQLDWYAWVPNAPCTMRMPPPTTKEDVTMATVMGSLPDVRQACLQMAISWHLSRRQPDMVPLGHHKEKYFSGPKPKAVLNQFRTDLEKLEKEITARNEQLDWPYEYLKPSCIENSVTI
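Hydroperoxide output read as Fe(III)-xylenol orange absorbance, 573-to-405 nm ratio, after 30 min reaction with 40 uM arachidonic acid. Enzyme: 150 nM purified human 12hLO, 15 min compound preincubation; 25 mM Hepes pH 7.0, room temperature.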
ALDH1A1 inh = inhibitors of human aldehyde dehydrogenase 1A1; Potency, µM (top dose mostly 75.3 µM), usual class: inhibitors; AID 1030; Purified ALDH1A1, NADH fluorescence, propionaldehyde substrate; 220,000 compounds, 7.3% hits; active = well fitted inhibition curve with a large enough effect, not every such curve was filed as active; inconclusive = small, poorly fitted or top-dose-only effect, or another doubt; inactive = no such curve, though single readings can be large or run the other way
aGal spleen mod = inhibitors or activators of human alpha-galactosidase in spleen homogenate | P06280 | 240,000 compounds, 0.008% hits | Potency, µM (top dose mostly 80 µM), most hits filed as inhibitors | human spleen homogenate, 4MU-alpha-Gal fluorescence, 40 min
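Inhibition or activation of alpha-galactosidase in human spleen homogenate is scored by 4-MU fluorescence after 40 min at 37C, pH 5.0, with 1 mM substrate. AC50s come from concentration-response fitted to the Hill equation.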
GLA inh pH 4.5 = blocks human alpha-galactosidase A at pH 4.5. P06280. purified enzyme, 4-MU-alpha-Gal fluorescence, pH 4.5. activity change, negative = inhibition, % at 105 µM. 230,000 tested, under 10 active. AID 1467
PNC inhibitor = blocks assembly of the perinucleolar compartment; activity change (PNC), negative = inhibition, % at 10 µM; AID 2417; PC3M PTB-GFP, PNC prevalence imaging, 16 h; stronger effect = lower value; 140,000 compounds, 3.1% hits;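 active = readout at or below -70, meaning at least 70% loss of cells showing the perinucleolar compartment, a nuclear body marking cancer cells; inconclusive = readout between -30 and a set limit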
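Read-out is percentage of cells bearing a perinucleolar compartment, from automated 20x imaging of fixed, Hoechst-stained PC3M PTB-GFP cells. Cells were seeded 4 h, then exposed 16 h to compound (23 nl of library stock) in duplicate plates.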
HPGD inh = blocks human HPGD enzyme activity; 150,000 compounds, 4.3% hits; Potency, µM, usual class: inhibitors; purified HPGD, NADH fluorescence kinetic, PGE2 substrate; P15428; AID 894; active = well fitted inhibition curve with a large enough effect, not every such curve was filed as active; inconclusive = small, poorly fitted or top-dose-only effect, or another doubt; inactive = no such curve, though single readings can be large or run the other way
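NADH formation kinetics: reaction with 30 uM PGE2 and 1 mM NAD+ (final), 20 nM enzyme, Tris-HCl pH 8 with Tween 20, after 15 min compound preincubation at room temperature. Fluorescence change, last versus first of five reads.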
Numbers stand for hits; . = inactive; ? = inconclusive; / = no result shown; ! = not confirmed by another sample; [ ] = remark or other dose. Unless noted, calls follow the shape of the dose curve; as a rule, active = well fitted curve in the direction sought with a large enough effect; inconclusive = small, poorly fitted or top-dose-only effect, or another doubt; inactive = no such curve, though single readings can be large; an effect the other way counts as inactive or inconclusive.

SMILES	ALOX12 inhib	ALDH1A1 inh	aGal spleen mod	GLA inh pH 4.5	PNC inhibitor	HPGD inh
Cc1cc[n+](-c2[nH]c(=O)sc2/C=N/NC([S-])=Nc2ccccc2)cc1C	.	?	.	.	?	.
CCOc1ccc(NC(=O)CN2CCN(CC(=O)Nc3ccc(F)c(F)c3)CC2)cc1	.	3.98µM	.	.	?	.
CCN(CC)S(=O)(=O)c1ccc(N2CCOCC2)c(NS(=O)(=O)c2ccc(C)cc2)c1	.	2.2µM	.	.	.	.
CC(C)CN1CCN(Cc2cccn2-c2cccnc2)CC1CCO (centres undefined)	/	3.5µM	.	.	/	/
CN(C)Cc1ccccc1-c1cncnc1Nc1ccccc1	/	?	.	/	/	/
O=C(NCCSc1ccccc1)c1cncc(Br)c1	.	25µM	.	.	.	.
Cc1ccc(CSC2=NCCN2C(=O)c2ccc([N+](=O)[O-])cc2)cc1	/	16µM	.	.	/	/
COC(CNC(=O)c1ccc2c(c1)ncn2-c1ccc(F)c(F)c1)OC	/	.	.	.	/	/
Cc1ccc(/C=C/C(=O)NCCCN2CCN(CCCNC(=O)/C=C/c3ccc(C)o3)CC2)o1	.	.	.	.	.	.
Clc1ccc(-c2nnc3n2CCCC3)cc1	.	.	.	.	.	.
CC(C)NC(=O)N1CCC2(CC1)CCN(C(=O)c1cccc(F)c1)CC2	.	.	.	/	/	.
Brc1ccc2c(c1)C(C1=NCCN1)c1ccccc1CS2 (centres undefined)	.	.	.	.	-109.0	.
N#CCc1ccc(C(=O)c2ccccc2)s1	.	?	.	.	-82	28µM
COC(=O)CN1C(=O)C2(C(C#N)=C(N)Oc3c2c(C)nn3-c2ccccc2)c2ccccc21 (centres undefined)	.	0.14µM	.	.	.	.
ONCc1ccccc1	/	/	.	/	/	/
O=C(NC(=S)Nc1ccc(Cl)cc1)c1ccccc1	/	15µM	.	.	/	/
COC(=O)Sc1nnc(-c2ccc(Br)cc2)o1	.	8.9µM	.	.	.	22µM
CC1(C)Cc2ccccc2-c2nc(NCCCO)[nH]c(=O)c21	/	?	.	.	/	/
COC(=O)N1CCC2(CCN(C(=O)Nc3ccc(OC)cc3)CC2)CC1	.	.	.	/	/	.
O=C(NCc1ccccn1)c1cccs1	.	.	.	.	?	.
CC(=O)Cn1cnc2sc(-c3ccccc3)cc2c1=O	.	.	.	.	.	.
COCCn1cnnc1SCC(=O)Nc1cccc(S(=O)(=O)N2CCCCCC2)c1	.	?	.	.	.	.
COc1cccc(CN(C(=O)Cc2c[nH]c3ccccc23)C(C(=O)NC2CCCCC2)c2ccc(C)o2)c1 (centres undefined)	.	?	.	.	.	.
COc1ccccc1C1OC(=O)CC1C(=O)OC[C@@H]1CCCN2CCCCC12 (some centres undefined)	/	.	.	.	/	.
O=C(c1ccco1)N(Cc1ccco1)c1ccc(O)cc1	.	.	.	.	-96	.
SMILES	ALOX12 inhib	ALDH1A1 inh	aGal spleen mod	GLA inh pH 4.5	PNC inhibitor	HPGD inh
CN(C)c1ccc(-c2ccc3ncnc(-n4ccnc4)c3c2)cc1	/	?	.	/	/	/
Cc1ccc(SC2CC(=O)N(c3ccc4c(c3)OCCO4)C2=O)cc1 (centres undefined)	/	2.5µM	.	.	/	/
O=c1oc2ccccc2c(O)c1/C=N/c1ncccn1	?	?	.	.	.	?
Clc1ccc2c(c1)-c1nnc(Br)n1-c1ccccc1S2	.	.	.	.	-100	18µM
COc1ccc(/C=C(\C#N)C(=O)NCC2CCCO2)cc1OC (centres undefined)	.	?	.	.	?	22µM
O=C(NC(=S)Nc1ccc(Cc2ccncc2)cc1)c1ccccc1Cl	.	?	.	.	.	/
CC1CCC2C(=O)N3C(CCC(C)[C@@H]3c3ccc(Br)cc3)C(=O)N2C1c1ccc(Br)cc1 (some centres undefined)	/	.[13.5 µM]	.[17.5 µM]	/	/	/
Cc1ccccc1N(CC(=O)N/N=C/c1cc(C)n(-c2ccccc2C)c1C)S(C)(=O)=O	.	4µM	.	.	.	?
S=c1[nH]nc(-c2cc(-c3ccco3)[nH]n2)n1-c1ccccc1	.	?	.	.	.	20µM
CC1CCc2c(sc(N)c2C(=O)OC(C)C)C1 (centres undefined)	.	11.2µM	.	.	.	28.2µM
